From PubChem
Sampled rows, rich in hits. Any-hit rate of the full collection: about 1.4%.
Vif-A3G inh – blocks the Vif interaction with human APOBEC3G | actives 0.076% (n = 410,000) | HeLa A3G-eYFP + Vif (tagged APOBEC3G with the HIV-1 protein that degrades it), YFP fluorescence, overnight | Q9HC16 | AID 602310 | Potency, µM (series often up to 46.1 µM), inactives show at the highest dose activity, negative = active, usual class: inhibitors; also: potency is read from the fitted curve at half-maximal effect; % is scaled to controls: 0 for no effect and ±100 for the full control effect; nearly all actives have a fitted effect of over 60% in size
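HeLa cells stably expressing Vif and C-terminally eYFP-tagged A3G, seeded overnight at 37 deg C, then exposed to compound by pintool overnight at 37 deg C. Rise in yellow fluorescence (Ex 488/Em 500-530, Acumen) marks blocked Vif-driven A3G degradation.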
Vif-APOBEC3F blk – inhibitors of Vif-A3F interaction; HeLa A3F-eYFP + Vif (tagged APOBEC3F with the HIV-1 protein that degrades it), YFP fluorescence increase; Potency, µM (doses to about 46.1 µM), without a hit: at the top dose activity, negative = active; actives 0.2% (n = 390,000); AID 602313; also: potency is read from the fitted curve at half-maximal effect; % of control where 0% means no effect; nearly all actives have a fitted effect of over 65% in size
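HeLa cells stably expressing A3F-eYFP plus Vif, plated and incubated overnight at 37 deg C, then exposed to compounds overnight at 37 deg C. Blocked degradation read as raised yellow fluorescence (Ex 488/Em 500-530).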
ALOX12 inh – ALOX12 (human) lipoxygenase inhibition. Potency, µM (titrated, usually from 108 µM), for the others: top-dose activity change, negative = inhibition, most hits filed as inhibitors. actives 1.1% (n = 580,000). purified 12hLO, xylenol orange hydroperoxide absorbance. P18054. AID 1671190; also: potency is read from the fitted curve at half-maximal effect; % is scaled to controls: 0 for no effect and ±100 for the full control effect
Target sequence (P18054 whole entry, looked up): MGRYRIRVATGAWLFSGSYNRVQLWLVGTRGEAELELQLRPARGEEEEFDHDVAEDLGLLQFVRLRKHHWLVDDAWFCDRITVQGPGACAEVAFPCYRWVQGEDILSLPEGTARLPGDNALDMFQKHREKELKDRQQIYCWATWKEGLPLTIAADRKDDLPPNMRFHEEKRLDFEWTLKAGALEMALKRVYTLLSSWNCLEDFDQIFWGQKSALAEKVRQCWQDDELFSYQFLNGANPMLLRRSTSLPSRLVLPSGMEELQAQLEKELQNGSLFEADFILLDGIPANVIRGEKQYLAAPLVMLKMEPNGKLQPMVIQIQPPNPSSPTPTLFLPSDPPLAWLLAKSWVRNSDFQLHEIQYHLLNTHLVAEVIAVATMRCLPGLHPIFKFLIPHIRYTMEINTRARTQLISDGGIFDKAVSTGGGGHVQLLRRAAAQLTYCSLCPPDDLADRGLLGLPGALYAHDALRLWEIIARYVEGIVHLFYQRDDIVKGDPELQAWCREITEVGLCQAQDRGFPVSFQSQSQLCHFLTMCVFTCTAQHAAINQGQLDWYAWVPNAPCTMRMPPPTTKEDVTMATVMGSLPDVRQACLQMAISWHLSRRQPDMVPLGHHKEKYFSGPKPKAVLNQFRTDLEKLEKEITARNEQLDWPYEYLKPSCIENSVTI
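Hydroperoxide product was detected by ferrous iron/xylenol orange as the 573 to 405 nm absorbance ratio. Arachidonic acid at 40 uM (final) was turned over for 30 min at room temperature by 150 nM human 12hLO, pH 7.0 Hepes buffer, after 15 min compound preincubation.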
S-ASM inh – inhibitors of human secretory acid sphingomyelinase; Potency, µM (titrated, usually from 57.5 µM), without a hit: top-dose activity change, negative = inhibition, most hits filed as inhibitors; actives 0.006% (n = 340,000); P17405; placental ASM, HMU-PC fluorogenic substrate, 60 min; AID 504937; also: potency is read from the fitted curve at half-maximal effect
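HMU-PC0 cleavage (9 uM final) by human placental ASM, 60 min at 37 °C following 10 min compound exposure at RT; stopped at pH 10, fluorescence Ex 386/Em 447 nm.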
pAkt inh – inhibitors of Akt phosphorylation; Neuro2A IGF-stimulated pAkt S473 HTRF, 20 min; active compounds read low; activity change, % for hits at 50 µM; actives 0.32% (n = 360,000); AID 651550; in the data active = activity change below about -80%; inconclusive = mostly about -51% to -80%; also: % is scaled to controls: 0 for no effect and ±100 for the full control effect
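Single-point screen (50 µM final compound) in Neuro2A cells stimulated 20 min with 6 nM IGF at 37 deg C. After lysis, Ser473-phosphorylated Akt read by HTRF (ex 330 nm, em 615/665 nm) as the 665/615 ratio.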
TSG101-PTAP inh – blocks PTAP/TSG101 interaction to inhibit HIV-1 budding | Q99816 | Fluorescence polarization, FITC-PTAP peptide / Tsg101 binding | Potency, µM (doses to about 115 µM), for the others: at the top dose activity change, negative = inhibition, hits mostly inhibitors | 340,000 tested, under 10 active; active = well fitted inhibition curve with a large enough effect in the main read-out, with a control signal flat, not every such curve was filed as active; inconclusive = small, poorly fitted or top-dose-only effect, or effect the other way, or a change in a side signal; inactive = no such curve, though single readings can be large or run the other way; also: potency is read from the fitted curve at half-maximal effect; % of control where 0% means no effect
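FP read-out: FITC-PTAP peptide, 50 nM final, binding Tsg101 binding domain, 10 uM final; 20 min, r.t.; 10 mM HEPES pH 7.5, 0.15 M NaCl, 0.01% Tween 20, 3 mM EDTA, 0.1 mM TCEP.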
An asterisk follows results filed as active; i = inactive; u = inconclusive; x = no result shown; ! = not confirmed by another sample; [ ] = another dose, or the depositor's remark. Unless noted, calls follow the shape of the dose curve; as a rule, active = well fitted curve in the direction sought with a large enough effect; inconclusive = small, poorly fitted or top-dose-only effect, or another doubt; inactive = no such curve, though single readings can be large; an effect the other way counts as inactive or inconclusive.

SMILES	Vif-A3G inh	Vif-APOBEC3F blk	ALOX12 inh	S-ASM inh	pAkt inh	TSG101-PTAP inh
O=C(O)c1cccc(S(=O)(=O)NNc2ccccc2C(F)(F)F)c1	-1.9%	9.2%	15.8µM*	4.7%	i	-6.6%
COc1ccc(-c2cc(-c3ccc4cn[nH]c4c3)cn3cncc23)cc1	x	x	8.91µM*	x	x	x
O=C(Nc1cccc(OC(F)(F)F)c1)c1cc(-c2ccc[nH]2)n[nH]1	x	x	14.1µM*	x	x	x
Cc1cccc(NC(=S)NN=C2CCCC2)c1	x	x	14.1µM*	x	x	x
CC(C)(C(=O)N1CCN(C(=O)c2cc(=O)[nH]c3ccccc23)CC1)c1ccccc1	x	x	1.6%	x	x	x
COc1ccc(-c2cc3ccccc3[nH]2)cc1	-2.4%	-9.8%	u	28.8%	i	-6.3%
CC(C)CC(NC(=O)c1ccccc1Cl)C(=O)O (stereo unspecified)	x	x	-16.7%	x	x	x
COc1ccc(OC)c(/C=C/c2nc3ccccc3nc2C)c1	-22.6%	x	x	x	x	x
Fc1ccccc1CN1CCOC[C@H]1c1ncc(-c2ccc(Cl)s2)[nH]1	x	x	13.0%[176 µM]	x	x	x
COc1nccnc1NS(=O)(=O)c1ccc(NC(=S)NC(=O)c2ccc(F)cc2)cc1	-0.6%	-2.0%	35.5µM*	-1.9%	i	1.1%
CNC(=O)NC(=O)CN(CC(=O)N(C)C)CC(F)(F)F	x	x	-6.4%	x	x	x
Cc1ccn2c(NC3CCCCC3)c(-c3cccc(SC4CCCCC4)c3)nc2c1	-6.9%	-28.3%	u	219.5%	i	6.2%
CCOc1ncccc1C(=O)Nc1cc(C(F)(F)F)ccc1N1CCOCC1	0.8%	-6.6%	378.3%	12.9%	i	-3.7%
O=C(NCc1ccc(F)cc1)c1ccc(NC(=O)C2CCCO2)cc1 (stereo unspecified)	-3.4%	-11.0%	1.7%	-0.2%	i	-7.6%
O=C1C(O)=C(c2ccccc2)C(c2ccccc2F)N1c1ccc(F)cc1 (stereo unspecified)	x	x	-9.1%	x	x	x
CCCCNc1c2c3c(cccc3n(C)c1=O)C(=O)c1ccccc1-2	1.3%	u	x	-26.1%	x	u
O=C1C(n2ccc3ccccc32)c2cccc(F)c2N1Cc1ccc(C(F)(F)F)cc1 (stereo unspecified)	x	x	44.7µM*	x	x	x
CCOC(=O)C1CCCCN1Cc1cccc(Oc2ccccc2)c1 (stereo unspecified)	-1.9%	6.4%	14.1µM*	0.0%	i	-3.5%
Fc1cc(Br)ccc1NC(=S)NCc1cccs1	x	x	25.1µM*	x	x	x
CC(Oc1ccc(Br)cc1)c1nc2c3ccccc3nc(=S)n2[nH]1 (stereo unspecified)	0.4%	u	3.55µM*	-16.3%	i	-4.4%
COc1ccc(/C=C2\C(=O)ON=C2c2ccccc2)cc1OC	-12.4%	-11.7%	7.08µM*	5.3%	i	1.7%
Cc1cc(C)nc(SCc2nnc(SCC(=O)Nc3ccc(C)c(C)c3)n2Cc2ccco2)n1	-1.1%	-4.0%	1.5%	-2.9%	-109.7%*	-3.5%
Cc1ccc(C(=O)NC(c2cccs2)C(C)C)cc1C (stereo unspecified)	x	x	2.9%	x	x	x
Cc1ccc2[nH]c(C(=O)N3CCN(c4ccccc4)CC3)cc2c1	x	x	-15.7%	x	x	x
NC(=O)N/N=C/c1ccc(-c2ccc([N+](=O)[O-])cc2)o1	1.7%	4.9%	0.5%	6.4%	i	1.0%
SMILES	Vif-A3G inh	Vif-APOBEC3F blk	ALOX12 inh	S-ASM inh	pAkt inh	TSG101-PTAP inh
CN(CC(=O)N(C)c1c(N)n(Cc2ccccc2)c(=O)[nH]c1=O)Cc1cccc2ccccc12	x	x	-13.0%	x	x	x
O=C(Cc1ccc2ccccc2c1)NCCc1cccc2cccnc12	x	x	-2.9%	x	x	x
COc1ccc(OC)c2[nH]c(C(=O)NCCC(=O)Nc3ccc4c(c3)OCCO4)cc12	x	x	12.0%	x	x	x
Cc1ccc(N(CCC#N)C(=O)CSc2cc(C)c3ccccc3n2)cc1	x	x	-8.5%	x	x	x
CC(=O)Nc1ccc2sn(-c3ccccc3)c(=O)c2c1	-8.2%	u	1.12µM*	x	i	x
N#C/C(=C/c1cccc(OCc2ccc(Cl)cc2)c1)c1nc2ccccc2s1	x	x	3.5%	x	x	x
COc1cc(C(=O)Nc2cccc(-c3nc4cc(C)ccc4o3)c2C)cc(OC)c1OC	-5.9%	-5.1%	-2.0%	-2.1%	-104.9%*	-5.3%
CSc1nnc(-c2ccco2)c(-c2ccco2)n1	-7.6%	-6.0%	22.4µM*	-1.3%	i	-4.7%
Cc1ccc(C(=O)NC(C)c2cccc(C(F)(F)F)c2)cn1 (stereo unspecified)	x	x	-8.3%	x	x	x
Cc1ccc(/C=C2/NC(=O)N(Cc3ccc(Br)cc3)C2=O)o1	-21.0%	-14.8%	44.7µM*	2.7%	i	3.1%
CN(C)c1ccc(/C=N/N(CCO)C2=NS(=O)(=O)c3ccccc32)cc1	4.7%	22.4µM*	0.0%	-1.3%	i	u
CCCN1C(=O)/C(=C/c2ccc(N3CCCC3)c(C)c2)NC1=S	u	u	-29.9%	-12.3%	i	u
COc1cccc(NC(=O)C(=O)N2CCOCC2)c1	2.1%	-9.5%	316.8%	-2.5%	-100.3%*	-2.4%
Cc1noc(C(C)C)c1C(=O)NCc1ccc(OC(C)C)nc1	x	x	2.2%	x	x	x
COc1cc(/C=C/c2cc[n+](C)cc2)ccc1OCC(=O)Nc1ccc(Cl)c(Cl)c1	-11.7%	6.5%	50.1µM*	76.0%	i	2.4%
Nc1cc(N)cc(Cc2ccccc2)c1	0.9%	x	u	x	i	x
CCn1nc(-c2ccc(C)c(S(=O)(=O)NC3CC3)c2)c2c(c1=O)CCCC2	x	x	5.0%	x	x	x
CCC(C)(C)n1nnnc1C(c1ccc(OC)c(OC)c1)N1CCN(c2ccccc2)CC1 (stereo unspecified)	-0.3%	9.0%	0.0%	-0.2%	-105.0%*	-11.0%
CCc1ccc(N2CC(C(=O)OCC(=O)Nc3cc(C)on3)CC2=O)cc1 (stereo unspecified)	1.6%	x	u	-2.6%	-88.7%*	-1.6%
CC(Sc1nnc(N2CCOCC2)n1-c1ccccc1)C(=O)c1ccc(Br)cc1 (stereo unspecified)	x	x	-16.5%	x	x	x
CC(=O)c1cccc(NC(=O)CN2C(=O)NC(c3ccc(C)cc3)C3=C2COC3=O)c1 (stereo unspecified)	x	x	34.5%	x	x	x
COc1cc2c3nnc(-c4ccccc4)c-3cn(Cc3ccccc3F)c2cc1OC	u	u	u	104.0%	i	u
Cc1ccc(CNc2nc3ccc(Cl)cc3n3nnnc23)cc1	2.6%	7.08µM*	-13.9%	x	x	x
CC1CCN(C(=O)C(C)Sc2nc(-c3ccccc3)cc(C(F)(F)F)n2)CC1 (stereo unspecified)	20µM*!	-3.6%	1.2%	-7.0%	i	-4.4%
C=CCNC(=S)NCC=C	0.9%	9.4%	-8.5%	-2.8%	i	-1.8%
CC(C)C(=O)Nc1cc(S(=O)(=O)Nc2ccc(Cl)cc2)ccc1Cl	1.2%	-5.2%	-16.0%	-8.4%	i	-10.6%
O=C1CC(N2CCN(Cc3ccccc3)CC2)C(=O)N1 (stereo unspecified)	-1.4%	-2.8%	-17.1%	0.2%	i	-0.7%
COc1cc(C)c(C(C)C)cc1S(=O)(=O)N1CCC(C)CC1	x	x	30.8%	x	x	x
COC(=O)COc1cccc(N)c1	x	x	12.6µM*	x	x	x
Nc1[nH]c(=S)[nH]c(=O)c1-c1ccccc1	0.0%	-6.7%	7.08µM*	5.5%	i	-4.6%
